Reference: PubChem BioAssay
Calls of active or inactive are those of the source. Unless noted, no rule for the calls is given here.

Legend:
[1] = compounds binding Alexa647 anti-His antibody – biochemical, small-molecule microarray, 635 nm fluorescence, artefact control for SMM control protein annotation, primary screen (AID 1128); settings: higher = more signal;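 also: score merges feature fluorescence with signal-to-noise for each printed compound spot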
[2] = system: Human papillomavirus type 1a E7 protein (residues 1-88); assay: HPV1a E7 small-molecule binders, primary screen, biochemical, small-molecule microarray, residues 1-88, 635 nm (AID 1129); settings: small-molecule microarray binding, fluorescence 635 nm; higher = more signal
[3] = molecular target: Focal adhesion kinase 1 (Homo sapiens) (UniProt Q05397); assay: PTK2 protein binding on printed compound slides – biochemical, small-molecule microarray, 635/667 nm fluorescence, BSA, DTT, primary screen (AID 1130); settings: 635 nm fluorescence, higher = more signal;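 also: composite of spot emission at 667 nm and signal to noise over triplicate slides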
[4] = system: Fibrinogen (Alexa647-labelled); assay: Alexa647-fibrinogen binding to printed small molecules – biochemical, small-molecule microarray, 635/667 nm fluorescence, artefact control for SMM control-protein annotation, profiling panel (AID 1131); settings: fibrinogen-A647 binding fluorescence, higher = more signal;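 also: z-score merges 667 nm fluorescence with per-spot signal-to-noise over triplicate slides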
[5] = molecular target: Follistatin (Homo sapiens) (UniProt P19883); assay: FST protein binding to printed compounds – biochemical, small-molecule microarray, 635/667 nm fluorescence, primary screen (AID 1132); settings: 635 nm fluorescence, higher = more signal
[6] = molecular target: Fibroblast growth factor 2 (Homo sapiens) (UniProt P09038); assay: basic fibroblast growth factor binding to printed compounds – biochemical, small-molecule microarray, 635/667 nm fluorescence, primary screen (AID 1133); settings: FGF2, fluorescence 635/667, higher = more signal
[7] = JC-1 mitochondrial potential readout, lung cancer cells – cell-based, A549, JC-1 fluorescence, basal, 24 h, 100 nL, profiling panel (AID 1138); settings: higher = more signal;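 also: A549 lung adenocarcinoma cells under basal conditions with no added stimulus; test concentration not given here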
Lefty1 = Lefty1 protein binding to printed compounds – biochemical, small-molecule microarray, 635/667 nm fluorescence, primary screen (AID 1139); settings: fluorescence 635/667, higher = more signal
[8] = system: wheat germ agglutinin (Triticum aestivum), Alexa647-labelled; assay: Alexa647-WGA lectin binding to printed small molecules – biochemical, small-molecule microarray, 635/667 nm fluorescence, artefact control for SMM control-protein annotation, profiling panel (AID 1140); settings: WGA-A647 binding, 635 nm fluorescence, higher = more signal;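 also: score merges 667 nm feature emission with signal to noise over triplicate slides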
[9] = molecular target: Luciferin 4-monooxygenase (Photinus pyralis) (UniProt P08659); assay: inhibition of purified Photinus pyralis luciferase – biochemical, luminescence, purified enzyme, 2006 set, primary screen (AID 1141); settings: purified firefly luciferase, SteadyGlo luminescence, 30 min; higher = more signal, called active from +8 up or from −8 down;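 also: cell-free assay with purified firefly luciferase at 100 ng per well in PBS; test concentration not given here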
[10] = system: Wnt5a (protein binding on small-molecule microarray); assay: small molecules binding Wnt5a protein – biophysical, small-molecule microarray, 635/667 nm fluorescence, primary screen (AID 1142); settings: 635 nm fluorescence, higher = more signal;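 also: fluorescence read at 667 nm with signal to noise per printed feature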
[11] = ATP-based viability of Huh7 replicon cells – cell-based, CellTiter-Glo luminescence, basal, 48 h, cytotoxicity control for HCV replication inhibitor project, primary screen (AID 1143); settings: higher = more signal, called active from +8 up or from −8 down;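 also: Huh7 hepatoma cells carrying a hepatitis C replication reporter with no stimulus; test concentration not given here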
[12] = Pseudomonas biofilm growth suppression – PAO1 strain, BacTiter-Glo luminescence, LB-PBS, primary screen (AID 1144); settings: P. aeruginosa PAO1 biofilm, 12 h, higher = more signal
[13] = basal CRE-LacZ reporter activity in PC12 – cell-based, unstimulated, primary screen (AID 1145); settings: no forskolin, luminescence, 4.5 h, higher = more signal, called active from +8 up or from −8 down
[14] = forskolin-driven CRE-LacZ activity in PC12 – cell-based, CRE-LacZ reporter, forskolin-stimulated, primary screen (AID 1146); settings: luminescence, 4.5 h, higher = more signal, called active from +8 up or from −8 down;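 also: PC12 cells with 6xCRE LacZ reporter stimulated by forskolin 10 µM; beta-galactosidase reporter signal reflecting CREB driven transcription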
[15] = molecular target: Streptavidin (Streptomyces avidinii) (UniProt P22629); assay: compounds binding control protein streptavidin – biophysical, small-molecule microarray, 635/667 nm fluorescence, artefact control for SMM compound annotation, primary screen (AID 1147); settings: higher = more signal;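 also: signal reflects streptavidin binding to arrayed compounds as a control protein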
[16] = probe aInhba binding on compound microarray – biochemical, small-molecule microarray, 635/667 nm fluorescence, primary screen (AID 1148); settings: higher = more signal;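 also: score merges 667nm spot fluorescence with signal-to-noise for antibody binding to printed compounds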
Torsin-1A (Homo sapiens) [17] = molecular target: Torsin-1A (Homo sapiens) (UniProt O14656); assay: TOR1A wild-type binding on microarray – cell lysate, small-molecule microarray, lysate, 635/667 nm, primary screen (AID 1149); settings: COS7 hTOR1A-WT lysate, 635 nm fluorescence, higher = more signal
Torsin-1A (Homo sapiens) [18] = molecular target: Torsin-1A (Homo sapiens) (UniProt O14656); assay: torsin A mutant lysate binding on microarrays – cell lysate, small-molecule microarray, COS7 lysate, 635/667 nm fluorescence, primary screen (AID 1150); settings: COS7 hTOR1A mutant lysate, 635 nm fluorescence, higher = more signal;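 also: score pools 667 nm emission and signal to noise measuring lysate protein binding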
[19] = system: Sonic hedgehog protein (Shh); assay: Sonic hedgehog microarray binding compounds – biochemical, small-molecule microarray, 635/667 nm fluorescence, primary screen (AID 1151); settings: 635 nm fluorescence, higher = more signal;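 also: Shh protein binding to compounds spotted on small-molecule microarray slides; score combines spot fluorescence intensity with signal-to-noise across triplicate slides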

Torsin-1A (Homo sapiens), sequence (O14656 whole entry, looked up): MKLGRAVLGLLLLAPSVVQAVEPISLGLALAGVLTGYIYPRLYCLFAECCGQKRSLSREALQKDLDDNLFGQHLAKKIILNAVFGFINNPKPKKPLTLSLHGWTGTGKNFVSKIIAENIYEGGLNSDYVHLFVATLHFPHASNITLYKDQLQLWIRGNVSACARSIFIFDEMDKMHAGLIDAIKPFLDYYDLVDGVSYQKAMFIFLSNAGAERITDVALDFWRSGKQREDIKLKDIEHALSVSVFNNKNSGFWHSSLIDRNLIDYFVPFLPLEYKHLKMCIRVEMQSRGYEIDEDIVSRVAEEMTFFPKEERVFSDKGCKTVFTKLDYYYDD
Follistatin (Homo sapiens), sequence (P19883 whole entry, looked up): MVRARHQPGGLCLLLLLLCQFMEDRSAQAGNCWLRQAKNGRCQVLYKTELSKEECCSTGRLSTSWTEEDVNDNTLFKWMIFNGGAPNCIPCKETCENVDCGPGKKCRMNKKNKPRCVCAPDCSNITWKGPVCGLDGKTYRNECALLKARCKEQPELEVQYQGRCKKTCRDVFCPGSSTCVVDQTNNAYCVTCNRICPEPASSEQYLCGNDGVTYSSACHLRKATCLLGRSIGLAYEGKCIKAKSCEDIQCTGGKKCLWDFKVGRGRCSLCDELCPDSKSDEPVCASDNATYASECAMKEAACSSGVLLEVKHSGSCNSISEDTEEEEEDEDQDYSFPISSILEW
Streptavidin (Streptomyces avidinii), sequence (P22629 whole entry, looked up): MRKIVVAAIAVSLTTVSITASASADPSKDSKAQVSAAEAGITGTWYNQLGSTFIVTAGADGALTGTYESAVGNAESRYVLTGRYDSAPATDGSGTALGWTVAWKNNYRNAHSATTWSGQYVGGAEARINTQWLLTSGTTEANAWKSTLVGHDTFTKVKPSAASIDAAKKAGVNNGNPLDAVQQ
Fibroblast growth factor 2 (Homo sapiens), sequence (P09038 whole entry, looked up): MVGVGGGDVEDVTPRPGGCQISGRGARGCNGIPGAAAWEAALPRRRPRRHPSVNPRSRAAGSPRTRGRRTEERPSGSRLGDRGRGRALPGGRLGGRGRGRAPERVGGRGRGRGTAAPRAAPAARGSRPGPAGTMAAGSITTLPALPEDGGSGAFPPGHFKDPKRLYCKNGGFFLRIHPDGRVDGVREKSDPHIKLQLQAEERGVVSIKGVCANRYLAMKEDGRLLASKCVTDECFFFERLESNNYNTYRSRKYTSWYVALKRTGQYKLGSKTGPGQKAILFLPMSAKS
Luciferin 4-monooxygenase (Photinus pyralis), sequence (P08659 whole entry, looked up): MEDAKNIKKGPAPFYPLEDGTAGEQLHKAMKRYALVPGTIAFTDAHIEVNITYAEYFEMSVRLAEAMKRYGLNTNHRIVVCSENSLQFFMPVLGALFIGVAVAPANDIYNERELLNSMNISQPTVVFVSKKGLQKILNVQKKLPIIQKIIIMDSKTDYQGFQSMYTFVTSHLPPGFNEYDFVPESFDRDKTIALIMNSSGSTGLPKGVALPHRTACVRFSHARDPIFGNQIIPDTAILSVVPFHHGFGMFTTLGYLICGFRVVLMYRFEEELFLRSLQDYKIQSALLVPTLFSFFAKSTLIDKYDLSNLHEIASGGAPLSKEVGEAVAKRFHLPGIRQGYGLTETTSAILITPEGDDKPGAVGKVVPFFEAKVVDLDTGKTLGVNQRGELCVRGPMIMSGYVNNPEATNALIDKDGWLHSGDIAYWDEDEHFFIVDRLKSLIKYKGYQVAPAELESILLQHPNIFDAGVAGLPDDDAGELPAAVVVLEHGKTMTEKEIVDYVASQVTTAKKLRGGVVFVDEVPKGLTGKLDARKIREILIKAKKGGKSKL
Focal adhesion kinase 1 (Homo sapiens), sequence (Q05397 whole entry, looked up): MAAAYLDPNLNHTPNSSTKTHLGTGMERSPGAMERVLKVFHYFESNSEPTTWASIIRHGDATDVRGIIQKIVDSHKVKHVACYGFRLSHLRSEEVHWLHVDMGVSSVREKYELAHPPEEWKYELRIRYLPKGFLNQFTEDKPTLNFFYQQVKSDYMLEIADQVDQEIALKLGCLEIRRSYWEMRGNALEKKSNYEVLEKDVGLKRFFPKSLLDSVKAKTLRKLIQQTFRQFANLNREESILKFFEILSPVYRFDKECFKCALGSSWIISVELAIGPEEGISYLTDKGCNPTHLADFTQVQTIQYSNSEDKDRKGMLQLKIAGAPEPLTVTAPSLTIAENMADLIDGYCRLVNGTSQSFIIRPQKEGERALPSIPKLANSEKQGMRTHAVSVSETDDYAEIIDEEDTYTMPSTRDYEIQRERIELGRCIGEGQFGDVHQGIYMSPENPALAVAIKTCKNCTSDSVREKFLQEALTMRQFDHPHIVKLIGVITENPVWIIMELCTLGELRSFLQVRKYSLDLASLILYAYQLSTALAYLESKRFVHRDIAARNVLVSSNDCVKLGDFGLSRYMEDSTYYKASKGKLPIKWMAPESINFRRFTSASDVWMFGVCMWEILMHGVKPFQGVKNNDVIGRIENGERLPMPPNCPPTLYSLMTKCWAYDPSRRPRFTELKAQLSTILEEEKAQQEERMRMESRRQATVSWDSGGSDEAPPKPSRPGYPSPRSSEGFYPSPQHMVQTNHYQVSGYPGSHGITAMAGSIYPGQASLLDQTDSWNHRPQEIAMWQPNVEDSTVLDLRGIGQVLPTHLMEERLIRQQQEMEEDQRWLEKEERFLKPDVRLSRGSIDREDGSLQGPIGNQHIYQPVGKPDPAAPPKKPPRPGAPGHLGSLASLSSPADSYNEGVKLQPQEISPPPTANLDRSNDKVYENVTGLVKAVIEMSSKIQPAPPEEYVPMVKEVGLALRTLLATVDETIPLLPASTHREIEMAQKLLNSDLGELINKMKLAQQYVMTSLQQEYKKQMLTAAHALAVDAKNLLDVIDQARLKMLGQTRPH

SMILES | composite z-score [1] | composite z-score [2] | composite z-score [3] | composite z-score [4] | composite z-score [5] | composite z-score [6] | z-score [7] | composite z-score (Lefty1) | composite z-score [8] | z-score [9] | composite z-score [10] | z-score [11] | z-score [12] | z-score [13] | z-score [14] | composite z-score [15] | composite z-score [16] | composite z-score (Torsin-1A (Homo sapiens) [17]) | composite z-score (Torsin-1A (Homo sapiens) [18]) | composite z-score [19]
O=C1[C@H]2[C@H]3[C@H](O)[C@H](O)CC(=NOC[C@@H](O)COCc4ccco4)[C@H]3CC[C@H]2C(=O)N1C1CCCCC1 | -0.0844 | -0.476 | -0.329 | -1.02 | 1.21 | 1.07 | -0.948 | 1.3 | -1.22 | 0.822 (inactive) | 0.257 | -2.97 (inactive) | -0.925 (inactive) | 3.33 (inactive) | 0.279 (inactive) | -0.112 | 0.158 | 2.07 | 1.64 | 1.54
CCc1cc2c(nc1CC)CCN(CCC(C)=NOC[C@@H](O)COCc1ccco1)C2 | 1.31 | -0.952 | -0.439 | -0.19 | 1.47 | 1.53 | 1.69 | 1.53 | 0.182 | -0.85 (inactive) | 0.391 | -0.112 (inactive) | 0.132 (inactive) | 2.16 (inactive) | 0.785 (inactive) | 0.536 | 0.149 | 3.95 | 3.64 | 2.31
O=C1[C@H]2[C@H]3[C@H](O)[C@H](O)CC(=NOC[C@@H](O)COCc4ccco4)[C@@H]3CC[C@H]2C(=O)N1c1ccc(F)cc1F | -0.0634 | 0.126 | -0.358 | -0.313 | 0.532 | 0.646 | -0.808 | 0.59 | -0.385 | 1.03 (inactive) | 0.0016 | -1.7 (inactive) | 1.85 (inactive) | -0.475 (inactive) | -0.0097 (inactive) | -0.195 | -0.231 | 1.13 | 0.516 | 0.749
CC(CCN1CCCCc2nc(C)c(C)cc21)=NOC(C)CN1CCCCc2nc(C)c(C)cc21 (stereo not given) | 2.37 | 1.2 | 0.332 | 0.911 | 1.29 | 1.3 | 0.828 | 1.6 | 1.11 | -0.483 (inactive) | 0.183 | -2.16 (inactive) | 0.483 (inactive) | 0.187 (inactive) | 0.907 (inactive) | 1.1 | 0.0528 | 2.88 | 2.32 | 1.69
CCN1C(=O)[C@H]2[C@H]3[C@H](O)C=CC(=O)[C@@H]3CC[C@H]2C1=O | 0.635 | 0.936 | 0.0565 | 0.677 | 0.307 | 0.731 | -0.774 | 0.514 | 0.295 | -0.605 (inactive) | 0.213 | 0.148 (inactive) | 0.465 (inactive) | 0.342 (inactive) | 0.069 (inactive) | 0.232 | -0.0759 | 0.0994 | 0.546 | 0.62
C[C@H](c1ccccc1)N1C(=O)[C@H]2[C@@H]3C(=CC[C@H]2C1=O)C(=O)[C@H]1O[C@H]1[C@H]3O | 1.36 | 0.336 | 0.204 | 0.367 | 0.642 | 0.565 | -0.732 | 0.708 | -0.0651 | -1.47 (inactive) | -0.103 | -7.43 (inactive) | 1.16 (inactive) | 0.699 (inactive) | 4.29 (inactive) | 0.108 | -0.0474 | 0.25 | -0.0342 | 0.469
C[N+](C)(C)CCCCCCNC(=O)[C@@H]1C[C@@H]2C(=O)N3CCC[C@H]3C(=O)N2[C@@H]1c1cccc(OCCO)c1 | 1.06 | 0.049 | 0.622 | -1.47 | 1.27 | 0.941 | -0.518 | 0.915 | -0.122 | 0.688 (inactive) | -0.0544 | -0.345 (inactive) | -1.34 (inactive) | -1.34 (inactive) | 0.27 (inactive) | -1.05 | -0.0754 | -0.383 | 0.624 | 2.25
CC(CCN1CCc2nc(-c3ccccc3)c(-c3ccccc3)cc2C1)=NO[C@@H](C)c1cn([C@H](CO)Cc2ccccc2)nn1 | -0.0253 | 0.219 | 0.0807 | 0.929 | 0.408 | 0.453 | 1.22 | 0.342 | 0.706 | -1.77 (inactive) | -0.107 | -0.802 (inactive) | -0.414 (inactive) | 0.573 (inactive) | -0.795 (inactive) | 0.52 | 0.0131 | 1.62 | 0.482 | 1.25
CCCC[C@@H]1C[C@H]1[C@@H](NS(=O)(=O)c1cccc2cccnc12)c1ccc(-c2ccccc2)cc1 | 0.983 | 1.08 | 0.479 | -0.809 | 0.0634 | -1.06 | 0.164 | -0.805 | 0.366 | 0.633 (inactive) | -0.0366 | -0.325 (inactive) | -1.02 (inactive) | 0.204 (inactive) | 1.62 (inactive) | 0.731 | 0.134 | -0.199 | -0.199 | -1.66
COc1ccc(OC[C@H]2Cc3c(-c4ccccc4)nc4c(c3CO2)CN(CCOc2ccccc2)CC4)cc1 | 1.78 | 0.928 | 0.169 | 0.811 | 0.923 | 0.596 | 0.774 | 1.25 | 0.387 | -0.356 (inactive) | 0.133 | -3.41 (inactive) | -1.27 (inactive) | 5.99 (inactive) | -1.02 (inactive) | 0.633 | 0.109 | 0.086 | 0.534 | 1.37
